# Source: the supplement of paper PMC8728848
# The full list was thinned out, with the strongest signals kept by preference.
# Legend:
# Test in all cases: glycan array binding signal (z-score within array); higher = stronger binding
# Details in all cases: glycan notation: IUPAC condensed, linker removed
# [1] = target: GlcNAc(b1-3)Gal(b1-4)GlcNAc(b1-2)[GlcNAc(b1-3)Gal(b1-4)GlcNAc(b1-6)]Man(a1-6)[GlcNAc(b1-3)Gal(b1-4)GlcNAc(b1-2)Man(a1-3)]Man(b1-4)GlcNAc(b1-4)GlcNAc
# Procedure, shortened: (§1)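 From the Consortium for Functional Glycomics database, 3228 arrays were curated, keeping only those whose protein sequence was available. Binding is given as a within-array Z-score averaged across arrays sharing a protein sequence and across linkers. Negative Z-scores can be read as non-binding.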
# [2] = target: GlcNAc(b1-3)Gal(b1-4)GlcNAc(b1-3)Gal(b1-4)GlcNAc
# Procedure, shortened: as §1
# [3] = target: GlcNAc(b1-4)GlcNAc(b1-4)GlcNAc(b1-4)GlcNAc(b1-4)GlcNAc
# Procedure, shortened: as §1
# [4] = target: Kdn(a2-6)Gal(b1-4)GlcNAc
# Procedure, shortened: as §1
# [5] = target: Man(a1-2)Man(a1-3)[Man(a1-6)]Man(a1-6)[Man(a1-2)Man(a1-3)]Man(b1-4)GlcNAc(b1-4)GlcNAc
# Procedure, shortened: as §1
# [6] = target: MurNAc(b1-4)GlcNAc
# Procedure, shortened: as §1
# [7] = target: Neu5Ac(a2-3)Gal(b1-3)GalNAc(b1-4)[Neu5Ac(a2-3)]Gal(b1-4)Glc
# Procedure, shortened: as §1
# [8] = target: Neu5Ac(a2-3)Gal(b1-3)GlcNAc(b1-2)Man(a1-3)[Neu5Ac(a2-3)Gal(b1-3)GlcNAc(b1-2)Man(a1-6)]Man(b1-4)GlcNAc(b1-4)GlcNAc
# Procedure, shortened: as §1
# [9] = target: Neu5Ac(a2-3)Gal(b1-3)GlcNAc6S
# Procedure, shortened: as §1
# [10] = target: Neu5Ac(a2-3)Gal(b1-3)[Fuc(a1-4)]GlcNAc(b1-3)Gal(b1-3)[Fuc(a1-4)]GlcNAc
# Procedure, shortened: as §1
# [11] = target: Neu5Ac(a2-3)Gal(b1-3)[Fuc(a1-4)]GlcNAc(b1-3)Gal(b1-4)[Fuc(a1-3)]GlcNAc
# Procedure, shortened: as §1
# [12] = target: Neu5Ac(a2-3)Gal(b1-4)GlcNAc(b1-2)Man
# Procedure, shortened: as §1
# [13] = target: Neu5Ac(a2-3)Gal(b1-4)GlcNAc(b1-3)Gal(b1-3)GlcNAc
# Procedure, shortened: as §1
# [14] = target: Neu5Ac(a2-3)Gal(b1-4)GlcNAc6S
# Procedure, shortened: as §1
# [15] = target: Neu5Ac(a2-3)Gal(b1-4)[Fuc(a1-3)]GlcNAc
# Procedure, shortened: as §1
# [16] = target: Neu5Ac(a2-3)[Neu5Ac(a2-6)]GalNAc
# Procedure, shortened: as §1
# [17] = target: Neu5Ac(a2-6)Gal(b1-4)GlcNAc(b1-2)Man(a1-6)[Gal(b1-4)GlcNAc(b1-2)Man(a1-3)]Man(b1-4)GlcNAc(b1-4)GlcNAc
# Procedure, shortened: as §1
# [18] = target: Neu5Ac(a2-6)Gal(b1-4)GlcNAc(b1-3)Gal(b1-4)GlcNAc(b1-2)Man(a1-3)[Neu5Ac(a2-6)Gal(b1-4)GlcNAc(b1-3)Gal(b1-4)GlcNAc(b1-2)Man(a1-6)]GalNAc
# Procedure, shortened: as §1
# [19] = target: Neu5Ac(a2-6)Gal(b1-4)GlcNAc(b1-3)Gal(b1-4)GlcNAc(b1-3)GalNAc
# Procedure, shortened: as §1
# [20] = target: Neu5Ac(a2-6)GalNAc(b1-4)GlcNAc6S
# Procedure, shortened: as §1
# [21] = target: Neu5Ac(a2-8)Neu5Ac(a2-3)[Gal(b1-3)GalNAc(b1-4)]Gal(b1-4)Glc
# Procedure, shortened: as §1
# [22] = target: Neu5Gc(a2-3)Gal(b1-3)[Fuc(a1-4)]GlcNAc
# Procedure, shortened: as §1
# [23] = target: Neu5Gc(a2-3)Gal(b1-4)[Fuc(a1-3)]GlcNAc
# Procedure, shortened: as §1
# [24] = target: Neu5Gc(b2-6)Gal(b1-4)GlcNAc
# Procedure, shortened: as §1
# [25] = target: Fuc(a1-2)Gal(b1-4)Fuc(a1-3)]GlcNAc(b1-2)Man(a1-3)[Fuc(a1-2)Gal(b1-4)[Fuc(a1-3)]GlcNAc(b1-2)Man(a1-6)]Man(b1-4)GlcNAc(b1-4)GlcNAc
# Procedure, shortened: as §1
# [26] = target: Fuc(a1-2)Gal(b1-4)GlcNAc(b1-2)Man(a1-3)[Fuc(a1-2)Gal(b1-4)GlcNAc(b1-2)Man(a1-6)]Man(b1-4)GlcNAc(b1-4)GlcNAc
# Procedure, shortened: as §1
# [27] = target: Fuc(a1-2)Gal(b1-4)GlcNAc(b1-3)Gal(b1-4)GlcNAc(b1-2)Man(a1-3)[Fuc(a1-2)Gal(b1-4)GlcNAc(b1-3)Gal(b1-4)GlcNAc(b1-2)Man(a1-6)]Man(b1-4)GlcNAc(b1-4)GlcNAc
# Procedure, shortened: as §1
# [28] = target: Fuc(a1-2)Gal(b1-4)GlcNAc(b1-6)GalNAc
# Procedure, shortened: as §1
# [29] = target: Fuc(a1-2)Gal(b1-4)GlcNAc6S
# Procedure, shortened: as §1
# [30] = target: Fuc(a1-2)Gal(b1-4)[Fuc(a1-3)]GlcNAc(b1-3)GalNAc
# Procedure, shortened: as §1
# [31] = target: Fuc(a1-2)[Gal(a1-3)]Gal(b1-3)GlcNAc(b1-2)Man(a1-3)[Fuc(a1-2)[Gal(a1-3)]Gal(b1-3)GlcNAc(b1-2)Man(a1-6)]Man(b1-4)GlcNAc(b1-4)GlcNAc
# Procedure, shortened: as §1
# [32] = target: Fuc(a1-2)[Gal(a1-3)]Gal(b1-4)GlcNAc(b1-2)Man
# Procedure, shortened: as §1
# [33] = target: Fuc(a1-2)[GalNAc(a1-3)]Gal(b1-3)GlcNAc(b1-6)GalNAc
# Procedure, shortened: as §1
# [34] = target: Fuc(a1-2)[GalNAc(a1-3)]Gal(b1-4)GlcNAc(b1-2)Man(a1-3)[Fuc(a1-2)[GalNAc(a1-3)]Gal(b1-4)GlcNAc(b1-2)Man(a1-6)]Man(b1-4)GlcNAc(b1-4)GlcNAc
# Procedure, shortened: as §1
# [35] = target: Fuc(a1-2)[GalNAc(a1-3)]Gal(b1-4)GlcNAc(b1-3)[Fuc(a1-2)[GalNAc(a1-3)]Gal(b1-4)GlcNAc(b1-6)]GalNAc
# Procedure, shortened: as §1
# [36] = target: Fuc(a1-3)[Gal3S(b1-4)]Glc
# Procedure, shortened: as §1
# [37] = target: Gal(a1-3)Gal
# Procedure, shortened: as §1
# [38] = target: Gal(a1-3)Gal(b1-4)[Fuc(a1-3)]GlcNAc
# Procedure, shortened: as §1
# [39] = target: Gal(b1-3)[Fuc(a1-4)]GlcNAc
# Procedure, shortened: as §1
# [40] = target: Gal(b1-4)GalNAc(b1-3)[Fuc(a1-2)]Gal(b1-4)GlcNAc
# Procedure, shortened: as §1
# [41] = target: Gal(b1-4)GlcNAc(b1-2)Man(a1-3)Man(b1-4)GlcNAc(b1-4)GlcNAc
# Procedure, shortened: as §1
# [42] = target: Gal(b1-4)GlcNAc(b1-2)[Gal(b1-4)GlcNAc(b1-4)]Man(a1-3)[GlcNAc(b1-4)][Gal(b1-4)GlcNAc(b1-2)[Gal(b1-4)GlcNAc(b1-6)]Man(a1-6)]Man(b1-4)GlcNAc(b1-4)GlcNAc
# Procedure, shortened: as §1
# [43] = target: Gal(b1-4)GlcNAc(b1-3)Gal(b1-3)GlcNAc
# Procedure, shortened: as §1
# [44] = target: Gal(b1-4)GlcNAc(b1-3)Gal(b1-4)GlcNAc(b1-3)Gal(b1-4)GlcNAc
# Procedure, shortened: as §1
# [45] = target: Gal(b1-4)GlcNAc(b1-3)Gal(b1-4)GlcNAc(b1-3)Gal(b1-4)GlcNAc(b1-3)Gal(b1-4)GlcNAc(b1-2)Man(a1-3)[Gal(b1-4)GlcNAc(b1-3)Gal(b1-4)GlcNAc(b1-3)Gal(b1-4)GlcNAc(b1-3)Gal(b1-4)GlcNAc(b1-2)Man(a1-6)]Man(b1-4)GlcNAc(b1-4)[Fuc(a1-6)]GlcNAc
# Procedure, shortened: as §1
# [46] = target: GalNAc(b1-4)GlcNAc(b1-2)Man
# Procedure, shortened: as §1
# [47] = target: GalNAc3S(b1-4)GlcNAc3S
# Procedure, shortened: as §1
# [48] = target: GlcNAc(b1-2)[GlcNAc(b1-6)]Man(a1-6)[GlcNAc(b1-2)Man(a1-3)]Man(b1-4)GlcNAc(b1-4)GlcNAc
# Procedure, shortened: as §1
# [49] = target: GlcNAc(b1-3)Gal(b1-4)Glc
# Procedure, shortened: as §1
# [50] = target: GlcNAc(b1-3)Gal(b1-4)GlcNAc
# Procedure, shortened: as §1
# [51] = target: GlcNAc(b1-3)GalNAc
# Procedure, shortened: as §1
# [52] = target: GlcNAc(b1-3)[GlcNAc(b1-4)][GlcNAc(b1-6)]GlcNAc
# Procedure, shortened: as §1
# [53] = target: Man(a1-3)[Man(a1-6)]Man(a1-6)[Man(a1-2)Man(a1-3)]Man(b1-4)GlcNAc(b1-4)GlcNAc
# Procedure, shortened: as §1
binder,measurement,setting,value
"CD34 (Homo sapiens), P28906 (protein) MGSSHHHHHHSSGLVPRGSHMSTSLATSPTKPYTSSSPILSDIKAEIKCSGIREVKLTQGICLEQNKTSSCAEFKKDRGEGLARVLCGEEQADADAGAQVCSLLLAQSEVRPQCLLLVLANRTEISSKLQLMKKHQSDLKKLGILDFTEQDVASHQSYSQKT",glycan array binding signal (z-score),[1],-0.175
same,glycan array binding signal (z-score),[2],-0.666
same,glycan array binding signal (z-score),[3],0.087
same,glycan array binding signal (z-score),[4],-0.352
same,glycan array binding signal (z-score),[5],-0.726
same,glycan array binding signal (z-score),[6],1.79
same,glycan array binding signal (z-score),[7],2.63
same,glycan array binding signal (z-score),[8],2.09
same,glycan array binding signal (z-score),[9],0.142
same,glycan array binding signal (z-score),[10],1.31
same,glycan array binding signal (z-score),[11],-0.478
same,glycan array binding signal (z-score),[12],1.1
same,glycan array binding signal (z-score),[13],-0.171
same,glycan array binding signal (z-score),[14],-0.319
same,glycan array binding signal (z-score),[15],-0.826
same,glycan array binding signal (z-score),[16],-0.204
same,glycan array binding signal (z-score),[17],-0.644
same,glycan array binding signal (z-score),[18],0.167
same,glycan array binding signal (z-score),[19],0.803
same,glycan array binding signal (z-score),[20],0.66
same,glycan array binding signal (z-score),[21],-0.858
same,glycan array binding signal (z-score),[22],0.294
same,glycan array binding signal (z-score),[23],1.71
same,glycan array binding signal (z-score),[24],-0.479
"CcfD (Bacteroides vulgatus), A6KYX8 (protein) MKYKNYFKSIIYLALGAFTLGSCEDFLDRQEDEKLTFDKIWESRNTTQQYWLNAMSFLPNENGSLQGDTEPYLGASDECTIAYDRQYRWINFGTWNPSQVPYYKMDHYYKGIRECNIFLQNVYKCSDPLVTKDQLDEWYWQTRFARAYYYFLMMRDYGPVFLLGDDLLDFTASTEELYRPRNTWDQCVNYVVSEMTQCAESGVVLQQSDLPAAKWGLATVGTCHAVISRLLLYSARPLFNGNKLYSTVKNPDAPDFPELSGVKLFPELDNTKWQKAAEAAKKLIDNPCYELYRAGNDNPYEDYYGVTHETWNKELIWTDRYNGLFSWGVGTVPTGVAGTAYGAVGPTQALVDAYAMNTGWYPITGYEADGTPIVEPLSGYELASELEKSSWIYPSGGWSNKADFEIEAPNMYKDREPRFYVTVFFGGNQWLHGNSATSISFAKGGNGNKSHDYPKSGYLCNRFYDHKLNSSEGQWGNITFPVFRLGEIYLNFIEAVLECKKNGVALDPSYEALAMEKWADLRKRAGLDPITSIYGQVSTEELIQLCRKERQIELAFERHRYFDTRTWMIATQTDNGKMYGMNTSCPLDAGMKGTETPDGFWERTAFETRVFQNKHYLYPFSQRELDRNKLLTQNYGW",glycan array binding signal (z-score),[25],2
same,glycan array binding signal (z-score),[26],4.7
same,glycan array binding signal (z-score),[27],4.15
same,glycan array binding signal (z-score),[28],0.552
same,glycan array binding signal (z-score),[29],1.84
same,glycan array binding signal (z-score),[30],0.374
same,glycan array binding signal (z-score),[31],3.23
same,glycan array binding signal (z-score),[32],-0.282
same,glycan array binding signal (z-score),[33],-0.82
same,glycan array binding signal (z-score),[34],4.4
same,glycan array binding signal (z-score),[35],0.323
same,glycan array binding signal (z-score),[36],-0.429
same,glycan array binding signal (z-score),[37],0.343
same,glycan array binding signal (z-score),[38],0.14
same,glycan array binding signal (z-score),[39],-0.269
same,glycan array binding signal (z-score),[40],-0.749
same,glycan array binding signal (z-score),[41],3
same,glycan array binding signal (z-score),[42],-0.683
same,glycan array binding signal (z-score),[43],-0.932
same,glycan array binding signal (z-score),[44],-1.02
same,glycan array binding signal (z-score),[45],0.003
same,glycan array binding signal (z-score),[46],-0.896
same,glycan array binding signal (z-score),[47],-0.21
same,glycan array binding signal (z-score),[48],-0.663
same,glycan array binding signal (z-score),[49],-0.881
same,glycan array binding signal (z-score),[50],-1.04
same,glycan array binding signal (z-score),[1],3.38
same,glycan array binding signal (z-score),[51],-0.332
same,glycan array binding signal (z-score),[52],2.41
same,glycan array binding signal (z-score),[53],-0.673
